The source of these data is PubChem BioAssay.

The source made the active and inactive calls.

Assay [1] deals with PRMT1 (protein arginine N-methyltransferase 1). In words: PRMT1 binders on small-molecule microarrays, primary screen, biochemical, small-molecule microarray, 635 nm fluorescence (AID 1088).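 Note: binding of Prmt1 protein to compounds spotted on small-molecule microarray slides.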 The settings on record: small-molecule microarray binding, higher = more signal.
Assay [2] is described as follows: yeast growth modulation, basal conditions, primary screen, YJM789 clinical isolate, OD600, 24 h (AID 1089).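 Note: growth of clinical yeast isolate S. cerevisiae YJM 789 seeded 1000 cells per well; test concentration not given here.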 The conditions noted are these: S. cerevisiae YJM789 growth, higher = more signal, called active from +8 up or from −8 down.
Assay [3] is described as follows: fission yeast growth modulation, primary screen, strain 972, OD600, 24 h, no modulator (AID 1090).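 Note: basal condition with compound alone and no growth modifier present; test concentration not given here.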 The conditions noted are these: S. pombe 972 growth, higher = more signal, called active from +8 up or from −8 down.
A short description of assay [4]: S. cerevisiae growth modulation with rapamycin, primary screen, strain BY4716, OD600, 96 h (AID 1091). Note: test concentration not given here. The settings on record: higher = more signal, called active from +8 up or from −8 down.
Assay [5] addresses Torsin-1A-interacting protein 2 (Homo sapiens) (UniProt Q8NFQ8). In words: LULL1 binders on small-molecule microarray, primary screen, cell lysate, human LULL1 lysate, 635/667 nm fluorescence (AID 1092).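 Note: probe is lysate of COS7 cells overexpressing human LULL1; score merges per-feature 667 nm fluorescence with signal-to-noise.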 The conditions noted are these: hLULL1 lysate binding, 635 nm fluorescence, higher = more signal.
Assay [6] is described as follows: E. coli growth modulation, two-sided OD650, primary screen, E. coli filamentation project, strain DRC41, 24 h (AID 1093).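 Note: MC1000 strain lacking acrAB efflux and sulA so SOS filamentation is blocked; test concentration not given here.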 The conditions noted are these: OD650, 24 h, higher = more signal, called active from +8 up or from −8 down.
Assay [7] is described as follows: small-molecule microarray binders of probe aLefty2, primary screen, biochemical, biotinylated probe, 635/667 nm fluorescence (AID 1094).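 Note: score merges spot fluorescence near 667 nm with spot signal-to-noise ratio.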 The settings on record: higher = more signal.
Assay [8] deals with Noggin (protein binding on small-molecule microarray). In words: Noggin binders on small-molecule microarray, primary screen, biochemical, 635/667 nm fluorescence (AID 1095).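 Note: score merges 667 nm feature fluorescence with signal to noise over triplicate slides.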 The conditions noted are these: 635 nm fluorescence, higher = more signal.
In assay [9] the target is Neurogenic locus notch homolog protein 3 (Homo sapiens) (UniProt Q9UM47). In words: NOTCH3 binders on small-molecule microarray, primary screen, biochemical, 635/667 nm fluorescence (AID 1096). The conditions noted are these: NOTCH3 binding, 635 nm fluorescence, higher = more signal.
Sequence of Neurogenic locus notch homolog protein 3 (Homo sapiens) (Q9UM47 whole entry, looked up): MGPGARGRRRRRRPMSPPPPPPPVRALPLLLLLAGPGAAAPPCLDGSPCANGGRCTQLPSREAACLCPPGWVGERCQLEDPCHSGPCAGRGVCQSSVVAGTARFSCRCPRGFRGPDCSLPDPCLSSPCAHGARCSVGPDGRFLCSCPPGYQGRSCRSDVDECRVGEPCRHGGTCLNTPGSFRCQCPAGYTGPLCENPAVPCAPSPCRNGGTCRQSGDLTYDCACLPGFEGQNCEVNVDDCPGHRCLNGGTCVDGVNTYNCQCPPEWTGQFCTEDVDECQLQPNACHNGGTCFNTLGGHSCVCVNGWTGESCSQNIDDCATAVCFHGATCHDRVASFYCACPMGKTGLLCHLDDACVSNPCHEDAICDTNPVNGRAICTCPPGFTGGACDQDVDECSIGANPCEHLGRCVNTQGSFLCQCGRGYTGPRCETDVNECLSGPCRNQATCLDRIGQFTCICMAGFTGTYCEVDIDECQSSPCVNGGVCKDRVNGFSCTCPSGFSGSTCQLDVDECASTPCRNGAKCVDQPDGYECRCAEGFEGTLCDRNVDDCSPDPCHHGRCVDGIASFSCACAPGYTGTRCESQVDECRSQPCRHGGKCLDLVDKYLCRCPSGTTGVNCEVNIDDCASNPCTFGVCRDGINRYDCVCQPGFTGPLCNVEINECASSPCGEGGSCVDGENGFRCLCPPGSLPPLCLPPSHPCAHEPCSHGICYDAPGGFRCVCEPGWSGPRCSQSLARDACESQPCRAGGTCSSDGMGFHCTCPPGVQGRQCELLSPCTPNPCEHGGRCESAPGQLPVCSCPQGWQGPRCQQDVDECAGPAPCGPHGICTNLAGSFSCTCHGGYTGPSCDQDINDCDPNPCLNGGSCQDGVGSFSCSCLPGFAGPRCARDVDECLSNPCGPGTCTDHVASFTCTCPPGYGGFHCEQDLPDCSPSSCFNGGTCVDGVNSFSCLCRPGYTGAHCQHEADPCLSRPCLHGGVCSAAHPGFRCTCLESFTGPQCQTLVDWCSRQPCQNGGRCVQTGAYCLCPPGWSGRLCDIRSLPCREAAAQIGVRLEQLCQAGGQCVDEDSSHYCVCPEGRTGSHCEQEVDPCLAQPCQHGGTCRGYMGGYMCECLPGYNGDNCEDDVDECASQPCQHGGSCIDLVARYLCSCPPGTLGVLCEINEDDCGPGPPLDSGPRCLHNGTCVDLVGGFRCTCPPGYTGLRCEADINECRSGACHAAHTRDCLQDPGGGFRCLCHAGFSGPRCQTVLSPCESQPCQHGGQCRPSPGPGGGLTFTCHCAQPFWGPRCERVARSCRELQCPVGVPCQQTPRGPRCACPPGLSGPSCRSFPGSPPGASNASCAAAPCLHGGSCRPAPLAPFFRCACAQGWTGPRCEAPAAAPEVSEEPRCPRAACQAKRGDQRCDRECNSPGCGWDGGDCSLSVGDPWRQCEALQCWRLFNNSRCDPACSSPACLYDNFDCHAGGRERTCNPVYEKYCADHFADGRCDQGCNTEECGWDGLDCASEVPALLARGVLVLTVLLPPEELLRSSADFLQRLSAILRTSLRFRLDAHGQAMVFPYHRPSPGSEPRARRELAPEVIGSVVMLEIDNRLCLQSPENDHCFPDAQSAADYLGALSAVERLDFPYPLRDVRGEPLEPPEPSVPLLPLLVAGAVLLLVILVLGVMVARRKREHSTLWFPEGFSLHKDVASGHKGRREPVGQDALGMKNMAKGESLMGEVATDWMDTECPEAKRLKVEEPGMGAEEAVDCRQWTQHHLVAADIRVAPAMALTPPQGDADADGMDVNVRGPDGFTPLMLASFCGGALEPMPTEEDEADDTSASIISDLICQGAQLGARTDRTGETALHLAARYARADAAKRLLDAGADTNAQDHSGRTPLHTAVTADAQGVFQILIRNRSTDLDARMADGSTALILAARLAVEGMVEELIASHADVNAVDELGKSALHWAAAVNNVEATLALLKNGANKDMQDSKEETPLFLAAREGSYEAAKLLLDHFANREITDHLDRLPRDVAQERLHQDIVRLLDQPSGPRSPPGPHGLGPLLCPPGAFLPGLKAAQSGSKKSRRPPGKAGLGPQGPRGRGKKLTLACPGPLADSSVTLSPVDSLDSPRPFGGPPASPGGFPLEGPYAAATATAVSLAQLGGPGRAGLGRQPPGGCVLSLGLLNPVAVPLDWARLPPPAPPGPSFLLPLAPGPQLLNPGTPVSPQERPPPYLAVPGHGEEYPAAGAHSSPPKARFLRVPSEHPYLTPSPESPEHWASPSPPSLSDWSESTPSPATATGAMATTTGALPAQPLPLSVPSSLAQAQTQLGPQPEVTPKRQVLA
A short description of assay [10]: small-molecule microarray binders of probe aEGFR, primary screen, biochemical, biotinylated probe, 635/667 nm fluorescence (AID 1097).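 Note: probe is a biotinylated anti-EGFR antibody binding compounds printed on slides; score combines fluorescence near 667 nm and signal to noise of each spot.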 The settings on record: higher = more signal.
Assay [11] relates to Plasmodium falciparum Sir2 (PF13_0152, Sir2A). Description: pfSir2 binders on small-molecule microarrays, primary screen, biochemical, small-molecule microarray, 635 nm fluorescence (AID 1098).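 Note: score merges spot fluorescence intensity with its signal-to-noise ratio.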 The settings on record: small-molecule microarray binding, fluorescence 635 nm; higher = more signal.
Assay [12] can be described thus: small-molecule microarray binders of probe aDKK1, primary screen, biochemical, biotinylated probe, 635/667 nm fluorescence (AID 1099).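 Note: score merges 667nm spot fluorescence with signal to noise across triplicate slides; reference of the scale not given here.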 The conditions noted are these: higher = more signal.
Assay [13] can be described thus: small-molecule microarray binders of probe aCHRDL2, primary screen, biochemical, biotinylated probe, 635/667 nm fluorescence (AID 1100). The settings on record: higher = more signal.
Assay [14] is described as follows: splicing luciferase reporter signal modulators, primary screen, spliceosome inhibition project, cell-based, HEK293, splice +/- reporter (AID 1101).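 Note: HEK293 cells carrying a splicing-competent luciferase reporter gene; test concentration not given here.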 The settings on record: luminescence, 24 h, higher = more signal, called active from +8 up or from −8 down. Background: A reporter such as luciferase makes a cellular process visible.
Assay [15] concerns the target Fibroblast growth factor 10 (Homo sapiens) (UniProt O15520). In words: FGF10 binders on small-molecule microarrays, primary screen, biochemical, small-molecule microarray, 635 nm fluorescence (AID 1102). The settings on record: FGF10 binding, fluorescence 635 nm, higher = more signal.
Assay [16] has as its system glycogen synthase kinase-3 (GSK3A per assay name; protocol says GSK3B). Description: GSK3 binders on small-molecule microarrays, primary screen, biochemical, small-molecule microarray, 635 nm fluorescence, GSK3A (AID 1103). Note: the record names both GSK3A and GSK3B. The conditions noted are these: small-molecule microarray binding, fluorescence 635 nm; higher = more signal.
Assay [17] concerns the target Epidermal growth factor receptor (Homo sapiens) (UniProt P00533). In words: EGFR binders on small-molecule microarrays, primary screen, biochemical, small-molecule microarray, 635 nm fluorescence (AID 1104).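 Note: score merges 667 nm emission intensity with spot signal to noise over triplicate slides.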 The conditions noted are these: EGFR binding, higher = more signal.
Assay [18] deals with Follistatin-related protein 3 (Homo sapiens) (UniProt O95633). In words: FSTL3 binders on small-molecule microarrays, primary screen, biochemical, small-molecule microarray, 635 nm fluorescence (AID 1105).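 Note: score merges emission near 667 nm and signal to noise per printed spot across three slides.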 The conditions noted are these: FSTL3 binding, higher = more signal.
Sequence of Follistatin-related protein 3 (Homo sapiens) (O95633 whole entry, looked up): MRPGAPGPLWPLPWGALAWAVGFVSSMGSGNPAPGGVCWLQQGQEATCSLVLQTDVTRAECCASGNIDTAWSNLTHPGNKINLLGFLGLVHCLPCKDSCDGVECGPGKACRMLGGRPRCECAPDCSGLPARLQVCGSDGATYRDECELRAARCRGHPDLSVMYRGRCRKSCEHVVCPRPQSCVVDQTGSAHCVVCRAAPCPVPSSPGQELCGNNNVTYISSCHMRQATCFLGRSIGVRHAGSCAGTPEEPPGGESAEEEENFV
For assay [19], the target named is Dickkopf-related protein 1 (Homo sapiens) (UniProt O94907). In words: DKK1 binders on small-molecule microarrays, primary screen, biochemical, small-molecule microarray, 635 nm fluorescence scan (AID 1106).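 Note: score merges emission near 667 nm with signal to noise over three replicate slides.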 The settings on record: DKK1 binding, higher = more signal.
Sequence of Dickkopf-related protein 1 (Homo sapiens) (O94907 whole entry, looked up): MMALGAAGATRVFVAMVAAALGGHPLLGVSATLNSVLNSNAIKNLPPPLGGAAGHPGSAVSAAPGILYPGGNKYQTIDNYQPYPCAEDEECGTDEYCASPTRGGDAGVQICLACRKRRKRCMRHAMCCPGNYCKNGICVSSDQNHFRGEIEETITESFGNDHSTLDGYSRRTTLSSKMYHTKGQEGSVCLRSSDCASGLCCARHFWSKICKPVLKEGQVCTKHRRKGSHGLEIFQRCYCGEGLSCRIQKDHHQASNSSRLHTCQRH
Assay [20] has as its system Inhibin beta A chain (activin A). Description: INHBA (activin A) binders on microarrays, primary screen, biochemical, small-molecule microarray, 635 nm fluorescence scan (AID 1107).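 Note: mouse activin A protein probed at 4.33 µg/mL on printed slides; score merges bound-protein fluorescence near 667 nm with spot signal-to-noise.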 The settings on record: small-molecule microarray binding, higher = more signal.

Sequence of Epidermal growth factor receptor (Homo sapiens) (P00533 whole entry, looked up): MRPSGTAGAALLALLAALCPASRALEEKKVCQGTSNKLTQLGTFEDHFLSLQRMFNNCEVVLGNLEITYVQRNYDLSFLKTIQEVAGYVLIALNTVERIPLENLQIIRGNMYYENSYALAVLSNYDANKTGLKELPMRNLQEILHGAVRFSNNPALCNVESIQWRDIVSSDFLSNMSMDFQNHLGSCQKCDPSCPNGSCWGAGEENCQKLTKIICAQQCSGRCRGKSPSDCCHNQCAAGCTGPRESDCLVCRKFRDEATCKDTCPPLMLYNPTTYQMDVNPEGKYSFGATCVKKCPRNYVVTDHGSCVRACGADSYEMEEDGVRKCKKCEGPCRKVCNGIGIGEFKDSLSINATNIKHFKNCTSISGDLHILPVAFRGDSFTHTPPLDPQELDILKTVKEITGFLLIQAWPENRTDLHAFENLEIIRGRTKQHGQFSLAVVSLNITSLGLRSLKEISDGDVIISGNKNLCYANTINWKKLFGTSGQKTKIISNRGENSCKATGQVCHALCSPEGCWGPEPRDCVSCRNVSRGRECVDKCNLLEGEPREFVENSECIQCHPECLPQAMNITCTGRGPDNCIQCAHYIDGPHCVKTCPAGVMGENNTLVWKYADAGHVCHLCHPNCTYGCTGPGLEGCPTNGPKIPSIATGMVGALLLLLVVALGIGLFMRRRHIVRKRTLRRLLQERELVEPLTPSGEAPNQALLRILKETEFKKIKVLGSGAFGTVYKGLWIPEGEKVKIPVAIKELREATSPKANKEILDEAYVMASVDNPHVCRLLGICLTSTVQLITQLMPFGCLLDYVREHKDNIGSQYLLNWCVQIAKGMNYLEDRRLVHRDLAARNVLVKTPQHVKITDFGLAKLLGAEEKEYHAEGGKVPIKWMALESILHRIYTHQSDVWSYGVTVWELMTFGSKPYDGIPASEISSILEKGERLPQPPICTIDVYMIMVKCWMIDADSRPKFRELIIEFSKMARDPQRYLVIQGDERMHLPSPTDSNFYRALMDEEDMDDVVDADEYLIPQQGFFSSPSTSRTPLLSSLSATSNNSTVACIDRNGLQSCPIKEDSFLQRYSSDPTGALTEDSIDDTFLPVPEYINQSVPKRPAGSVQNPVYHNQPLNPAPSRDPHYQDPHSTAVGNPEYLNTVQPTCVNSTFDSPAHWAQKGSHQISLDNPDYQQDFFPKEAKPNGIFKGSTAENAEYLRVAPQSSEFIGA
Sequence of Fibroblast growth factor 10 (Homo sapiens) (O15520 whole entry, looked up): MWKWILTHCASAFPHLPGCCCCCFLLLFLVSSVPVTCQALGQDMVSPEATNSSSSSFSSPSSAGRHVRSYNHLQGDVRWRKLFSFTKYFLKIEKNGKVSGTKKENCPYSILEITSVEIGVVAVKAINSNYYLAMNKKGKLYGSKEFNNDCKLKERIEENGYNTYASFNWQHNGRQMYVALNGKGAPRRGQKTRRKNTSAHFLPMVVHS
Sequence of Torsin-1A-interacting protein 2 (Homo sapiens) (Q8NFQ8 whole entry, looked up): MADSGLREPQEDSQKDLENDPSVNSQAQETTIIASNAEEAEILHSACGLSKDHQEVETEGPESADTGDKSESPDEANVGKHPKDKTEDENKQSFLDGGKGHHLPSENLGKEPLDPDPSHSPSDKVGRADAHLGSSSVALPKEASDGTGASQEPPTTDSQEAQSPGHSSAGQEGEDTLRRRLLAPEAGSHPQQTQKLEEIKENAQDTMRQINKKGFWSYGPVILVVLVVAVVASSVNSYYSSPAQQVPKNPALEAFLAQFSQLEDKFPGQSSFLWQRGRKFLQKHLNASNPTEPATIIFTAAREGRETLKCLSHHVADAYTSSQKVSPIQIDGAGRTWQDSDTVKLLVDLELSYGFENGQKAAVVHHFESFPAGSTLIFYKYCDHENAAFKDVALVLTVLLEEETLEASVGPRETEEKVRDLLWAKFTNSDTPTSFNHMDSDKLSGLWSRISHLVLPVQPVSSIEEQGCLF

On to `COCCOC(=O)N1C(=O)[C@@]2(c3cc(C#CC4=CCCCC4)ccc31)[C@H](C(=O)N1CCN(c3ncccn3)CC1)[C@H]1C(=O)O[C@H](c3ccccc3)[C@H](c3ccccc3)N1[C@@H]2c1ccc(O)cc1`, for which the composite z-score worked out at 1.53 in [1]; 1.53 in assay [5]; 0.0848 in [7]; 0.568 in [8]; 1.09 in assay [9]; 0.0891 in [10]. The composite z-score in assay [11] worked out at 0.827; in [12] it was 0.646; in [13] it was 0.509; in assay [15] it was 0.664; in assay [16], 1.27; in assay [17] it was 0.466. Moreover, the composite z-score in assay [18] came out at 1.14; in assay [19] it was 0.496; in [20], 0.275. The z-score was 0.783 (inactive) in assay [2]; 0.883 (inactive) in assay [3]; 2.1 (inactive) in assay [4]; -0.56 (inactive) in [6]; 0.345 (inactive) in [14].
Take `[N-]=[N+]=NCc1ccccc1C[C@@]1(C(=O)NCCN2CCOCC2)N=C(c2ccc(OCCCO)cc2)O[C@@H]1c1ccccc1N=[N+]=[N-]`: the composite z-score in assay [1] is 1.37; in [5], 3.12; in [7], 0.09; in [8], 0.622; in assay [9], 0.842; in assay [10] it was -0.0738. Besides, the composite z-score is 1.15 in [11]; 0.75 in assay [12]; 0.45 in [13]; 0.778 in assay [15]; 1.08 in assay [16]; 0.283 in assay [17]. Moreover, the composite z-score in [18] is 0.325; in assay [19], -0.194; in assay [20], 0.822. Besides, the z-score in [2] was -1.22 (inactive); in [3], -0.269 (inactive); in assay [4], 1.29 (inactive); in assay [6], -0.704 (inactive); in assay [14], -1.7 (inactive).
With `COCCOC(=O)N1C(=O)[C@@]2(c3cc(C#Cc4ccc(OC)cc4)ccc31)[C@H](C(=O)N1CCCCCCC1)[C@H]1C(=O)O[C@H](c3ccccc3)[C@H](c3ccccc3)N1[C@@H]2c1ccc(O)cc1`, the composite z-score in assay [1] amounted to 1.47; in assay [5] it was 1.79; in assay [7], 0.834; in [8], 0.674; in assay [9] it was 0.709; in assay [10], 0.0577. Besides, the composite z-score in assay [11] was determined as 0.773; in assay [12], 1.12; in assay [13], 0.522; in assay [15], 0.546; in assay [16] it was 1.15; in assay [17], 0.519. Besides, the composite z-score in [18] is 1.31; in [19] it was 0.567; in assay [20], 1.35. Also, the z-score is -0.194 (inactive) in assay [2]; 0.318 (inactive) in assay [3]; 2.3 (inactive) in [4]; 0.551 (inactive) in assay [6]; -0.527 (inactive) in assay [14].
Take `O=C1O[C@@H](c2ccccc2)[C@@H](c2ccccc2)N2[C@@H](c3ccccc3OCCO)[C@]3(C(=O)Nc4ccc(C#CCCO)cc43)[C@@H](C(=O)Nc3nc4ccccc4s3)[C@H]12`: the composite z-score in assay [1] turned out to be 1.55; in assay [5], 2.64; in assay [7] it was 0.259; in assay [8], 0.448; in assay [9] it was 1.05; in assay [10], 0.131. For the same compound, the composite z-score in assay [11] stood at 0.757; in [12], 0.74; in assay [13], 0.862; in [15] it was 0.828; in [16], 1.28; in [17], 0.528. Besides, the results for the composite z-score in [18], in [19] and in assay [20] were 1.35, 0.76 and 0.406, respectively. In addition, the z-score in assay [2] is 1.49 (inactive); in assay [3] it was -0.487 (inactive); in [4], 3.2 (inactive); in assay [6], 1.59 (inactive); in assay [14], -0.0337 (inactive).
Regarding `COc1ccc([Si](C)(C)[C@H]2[C@H](CCn3cc([C@H](O)c4ccccc4)nn3)O[C@@]3(C(=O)N(Cc4ccc(N5CCC5=O)cc4)c4ccccc43)[C@@H]2C)cc1`, the composite z-score in [1] was 1.57; in assay [5], 0.588; in assay [7], -0.184; in assay [8] it was 1.05; in assay [9], 0.698; in assay [10], -0.0953. In addition, the composite z-score was 0.995 in assay [11]; -0.185 in assay [12]; -0.403 in assay [13]; 0.865 in assay [15]; 0.365 in [16]; 0.631 in assay [17]. Moreover, the composite z-score in assay [18] came to 0.855; in assay [19] it was 0.527; in [20], 0.862. In addition, the z-score in [2] was -0.509 (inactive); in [3] it was 0.158 (inactive); in assay [4] it was 2.14 (inactive); in assay [6], 1.15 (inactive); in assay [14], 0.0121 (inactive).
